# Laboratory results from PubChem BioAssay (Tox21).
# Values joined by “and” are separate entries in the source; they are usually repeats but may differ in a detail not shown here. Equal values may be shown once. Inconclusive results are not listed. Where a call stands in place of a potency, no number is given. The source holds several records for some structures; these can differ, active in one and inactive in another. Active and inactive are the calls of the source. Unless noted, the call rests on the fitted dose curve.
# What was measured:
# [1] = Nuclear factor erythroid 2-related factor 2/antioxidant responsive element (Nrf2/ARE) small molecule agonists: qHTS cell viability counter screen in human keratinocytes (AID 1919968; active means well fitted curve in the direction sought with a large enough effect in the repeat runs; an effect the other way counts as inactive or inconclusive; further: nearly all actives have a fitted effect of over 55% in size; further: potency means the concentration at half of the fitted maximal effect)
# Procedure, shortened: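 KeratinoSens HaCaT cells, 1,500/well, preincubated 5 h, then exposed to compounds in DMSO for 23 h at 37 C/5% CO2. Viability read as CellTiter-Fluor fluorescence after 1 h, in the same wells as the ARE-luciferase read.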
# [2] = Nuclear factor erythroid 2-related factor 2/antioxidant responsive element (Nrf2/ARE) small molecule agonists: luciferase reporter gene qHTS assay in human keratinocytes (AID 1919969); further: nearly all actives have a fitted effect of over 35% in size; further: potency means the concentration at half of the fitted maximal effect
# [3] = molecular target: Gonadotropin-releasing hormone receptor (Homo sapiens) (UniProt P30968); assay: Human gonadotropin-releasing hormone receptor (GnRHR) small molecule agonists, calcium flux assay in GnRHR-HEK293 cells (AID 1920063); further: nearly all actives have a fitted effect of over 35% in size
# Sequence of Gonadotropin-releasing hormone receptor (Homo sapiens) (P30968 whole entry, looked up): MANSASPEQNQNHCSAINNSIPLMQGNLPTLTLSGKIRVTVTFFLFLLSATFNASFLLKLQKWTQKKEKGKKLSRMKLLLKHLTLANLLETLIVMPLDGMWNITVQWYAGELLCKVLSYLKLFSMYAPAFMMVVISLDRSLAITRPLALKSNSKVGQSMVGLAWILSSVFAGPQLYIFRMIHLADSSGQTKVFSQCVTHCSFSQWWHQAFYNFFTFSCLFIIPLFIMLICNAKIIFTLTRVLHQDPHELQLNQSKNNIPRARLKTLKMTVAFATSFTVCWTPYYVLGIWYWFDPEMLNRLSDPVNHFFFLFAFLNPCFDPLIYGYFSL
# Procedure, shortened: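 HEK293 cells stably expressing human GnRHR were dye-loaded for 1 h at 37 C. Compound was added in agonist mode and fluorescence (Ex/Em 480/540) recorded kinetically for 3 min. Fifteen concentrations, triplicates.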
# [4] = molecular target: KiSS-1 receptor (Homo sapiens) (UniProt Q969F8); assay: Human kisspeptin (KISS1R) small molecule agonists, calcium flux assay in KISS1R-HEK293 cells (AID 1920064; active means well fitted curve in the direction sought with a large enough effect in the repeat runs; an effect the other way counts as inactive or inconclusive)
# Sequence of KiSS-1 receptor (Homo sapiens) (Q969F8 whole entry, looked up): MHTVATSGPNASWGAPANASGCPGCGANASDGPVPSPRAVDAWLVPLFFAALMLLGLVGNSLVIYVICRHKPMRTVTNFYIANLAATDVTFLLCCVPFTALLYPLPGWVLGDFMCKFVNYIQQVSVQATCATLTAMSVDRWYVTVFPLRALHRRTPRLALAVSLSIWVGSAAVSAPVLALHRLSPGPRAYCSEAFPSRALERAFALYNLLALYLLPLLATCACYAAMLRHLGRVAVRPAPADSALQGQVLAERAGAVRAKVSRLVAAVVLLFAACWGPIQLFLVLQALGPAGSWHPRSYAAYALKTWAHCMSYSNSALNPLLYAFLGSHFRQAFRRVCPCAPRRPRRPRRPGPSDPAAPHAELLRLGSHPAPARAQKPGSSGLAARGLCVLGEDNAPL
# Procedure, shortened: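 HEK293 cells stably expressing human KISS1R were loaded with calcium dye for 1 h at 37 C, then given compound; fluorescence (Ex/Em 480/540) was read kinetically for 3 min. Fifteen concentrations, triplicate.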
# [5] = G protein-coupled receptor (GPCR) small molecule agonists, calcium flux assay: HEK293 wild type cell line counter screen (AID 1920065)
# Procedure, shortened: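 Wild-type HEK293 cells plated 18 h, loaded with calcium dye 1 h at 37 C, then compounds added in agonist mode (ATP as positive control). Kinetic fluorescence Ex/Em 480/540 recorded 3 min at 1 sec intervals; 15 concentrations, triplicate.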
# [6] = p53 small molecule agonists, cell-based qHTS assay with human liver microsomes (AID 1963577)
# Procedure, shortened: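 Cells carrying a p53-responsive bla reporter were rested 5 h (37 C, 5% CO2) before compound transfer. Human liver microsomes plus NADPH, 0.5 mg/mL final apiece, supplied metabolism during the 16 h 37 C exposure.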
# [7] = p53 small molecule agonists, cell-based qHTS assay with rat liver microsomes (AID 1963578)
# Procedure, shortened: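 Fluorescence from a beta-lactamase reporter under a p53 response element was measured after cells had been incubated 16 h at 37 C with test compound and rat liver microsomes plus NADPH (0.5 mg/mL final each).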
# [8] = p53 small molecule agonists, cell-based qHTS assay with human liver microsomes: qHTS cell viability counter screen (AID 1963579); further: nearly all actives have a fitted effect of over 45% in size; further: potency means the concentration at half of the fitted maximal effect
# Procedure, shortened: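 Seed p53RE-bla cells at 4,000 per well; incubate 5 h at 37 C; add compound, human liver microsomes and NADPH; incubate 16 h at 37 C; add CellTiter-Glo; after 30 min at room temperature, read luminescence.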
# [9] = p53 small molecule agonists, cell-based qHTS assay with rat liver microsomes: qHTS cell viability counter screen (AID 1963580); further: nearly all actives have a fitted effect of over 45% in size
# Procedure, shortened: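 In HCT-116 cells carrying a p53 response element-bla reporter, compounds were metabolically activated in situ by rat liver microsomes with NADPH over 16 h. Cell ATP content then served as the cytotoxicity measure.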
# [10] = p53 small molecule agonists, cell-based qHTS assay: qHTS cell viability counter screen (AID 1963581); further: nearly all actives have a fitted effect of over 45% in size
# Procedure, shortened: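 p53RE-bla HCT-116 cells, compounds added 5 h after plating and incubated 16 h at 37 C. Cytotoxicity measured in the same wells as intracellular ATP by CellTiter-Glo luminescence after 30 min at room temperature.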
# [11] = p53 small molecule agonists, cell-based qHTS assay (AID 1963582; active means well fitted activation curve with a large enough effect in the signal ratio in the repeat runs, not every such curve was filed as active; the % refers to the signal ratio)
# Procedure, shortened: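 p53RE-bla reporter cells, compounds added in DMSO after 5 h plating, incubated 16 h at 37 C. Beta-lactamase read via 2 h room-temperature LiveBLAzer B/G FRET substrate, fluorescence intensity.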
# [12] = cAMP Responsive Elements (CRE) small molecule agonists, cell-based qHTS assay (AID 1963590)
# Procedure, shortened: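 CRE-bla HEK 293T cells, 2,000/well in DMEM with 10% dialyzed FBS and 25 mM HEPES, pre-incubated 18 h at 37 C, then exposed to compound 3 h at 37 C. Beta-lactamase reporter read with LiveBLAzer B/G FRET substrate after 2 h at room temperature.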
# [13] = cAMP Responsive Elements (CRE) small molecule antagonists, cell-based qHTS assay (AID 1963591; active means well fitted inhibition curve with a large enough effect in the signal ratio in the repeat runs, not every such curve was filed as active; the % refers to the signal ratio)
# Procedure, shortened: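 CRE-bla HEK293T cells plated 18 h, then given compound plus NKH477 at 0.25 uM final for 3 h at 37C. Beta-lactamase reporter read with LiveBLAzer B/G FRET substrate after 2 h at room temperature.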
# [14] = molecular target: Beta-2 adrenergic receptor (Homo sapiens) (UniProt P07550); assay: Adrenergic beta2 receptor (ADRB2) small molecule antagonists, cell-based qHTS assay (AID 1963592); further: series mostly up to about 92 µM; nearly all actives have a fitted effect of over 50% in size
# Sequence of Beta-2 adrenergic receptor (Homo sapiens) (P07550 whole entry, looked up): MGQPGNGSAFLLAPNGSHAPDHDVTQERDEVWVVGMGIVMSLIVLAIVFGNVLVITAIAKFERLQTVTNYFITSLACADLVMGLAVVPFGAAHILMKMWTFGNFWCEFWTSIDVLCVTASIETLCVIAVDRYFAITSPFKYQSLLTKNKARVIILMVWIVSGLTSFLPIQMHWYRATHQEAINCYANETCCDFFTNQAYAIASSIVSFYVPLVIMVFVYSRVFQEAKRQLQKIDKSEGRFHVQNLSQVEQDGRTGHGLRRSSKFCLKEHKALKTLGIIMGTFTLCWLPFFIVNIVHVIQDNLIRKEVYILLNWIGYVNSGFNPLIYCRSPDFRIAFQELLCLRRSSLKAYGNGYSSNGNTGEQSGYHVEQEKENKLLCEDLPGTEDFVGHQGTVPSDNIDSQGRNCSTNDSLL
# Procedure, shortened: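 Cells (CHO, stable ADRB2 overexpression) incubated 18-20hr at 37C; compounds added from DMSO; agonist mix (1nM isoproterenol, 100uM IBMX, 25uM Ro-20-1724) added; 0.5hr RT; d2-cAMP and anti-cAMP-cryptate added; 1hr RT; 665/615 nm read.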
# [15] = molecular target: Beta-2 adrenergic receptor (Homo sapiens) (UniProt P07550); assay: Adrenergic beta2 receptor (ADRB2) small molecule agonists, cell-based qHTS assay (AID 1963593);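 further: CHO cells stably overexpressing human ADRB2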
# Procedure, shortened: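 CHO cells stably over-expressing ADRB2 were plated overnight at 37C, then dosed with compounds plus a stimulation mix containing 100uM IBMX and 25uM Ro-20-1724 for 0.5hr at room temperature. cAMP was measured by HTRF competition, 1hr.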
# [16] = molecular target: D(2) dopamine receptor (Homo sapiens) (UniProt P14416); assay: Dopamine D2 receptor (DRD2) small molecule agonists, cell-based qHTS assay (AID 1963594); further: nearly all actives have a fitted effect of over 35% in size
# Sequence of D(2) dopamine receptor (Homo sapiens) (P14416 whole entry, looked up): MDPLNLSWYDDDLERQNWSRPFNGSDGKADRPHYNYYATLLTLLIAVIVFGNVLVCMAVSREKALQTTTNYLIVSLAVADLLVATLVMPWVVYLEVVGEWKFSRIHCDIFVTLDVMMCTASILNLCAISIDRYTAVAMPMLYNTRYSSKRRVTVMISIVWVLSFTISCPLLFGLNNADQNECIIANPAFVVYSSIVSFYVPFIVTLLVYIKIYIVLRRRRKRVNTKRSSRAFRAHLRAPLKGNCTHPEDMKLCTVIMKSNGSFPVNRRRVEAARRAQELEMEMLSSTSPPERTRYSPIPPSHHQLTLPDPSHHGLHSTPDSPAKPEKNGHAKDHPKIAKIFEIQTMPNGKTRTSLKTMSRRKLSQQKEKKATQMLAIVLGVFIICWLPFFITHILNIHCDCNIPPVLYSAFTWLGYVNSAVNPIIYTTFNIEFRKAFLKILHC
# Procedure, shortened: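 HEK293 cells stably expressing DRD2 were cultured 24 h at 37 C, then given Ro20-1724 (0.1 mM final) and compounds for 10 min at room temperature. NKH477 (200nM) was then added for 30 min. cAMP was read by HTRF.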
# [17] = molecular target: D(2) dopamine receptor (Homo sapiens) (UniProt P14416); assay: Dopamine D2 receptor (DRD2) small molecule antagonists, cell-based qHTS assay (AID 1963595; active means well fitted inhibition curve with a large enough effect in the signal ratio in the repeat runs, with a control signal flat; the % refers to the signal ratio)
# Procedure, shortened: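 Readout: HTRF cAMP, cAMP-d2 competing with cellular cAMP for anti-cAMP cryptate, read after 1 h. Cells: DRD2-HEK293. Conditions: 0.1 mM Ro20-1724, 12 nM quinpirole, 200 nM NKH477, 30 min RT.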
# [18] = molecular target: 5-hydroxytryptamine receptor 2A (Homo sapiens) (UniProt P28223); assay: 5-hydroxytryptamine receptor 2A (HTR2A) small molecule agonists, cell-based qHTS assay (AID 1963587); further: nearly all actives have a fitted effect of over 30% in size
# Sequence of 5-hydroxytryptamine receptor 2A (Homo sapiens) (P28223 whole entry, looked up): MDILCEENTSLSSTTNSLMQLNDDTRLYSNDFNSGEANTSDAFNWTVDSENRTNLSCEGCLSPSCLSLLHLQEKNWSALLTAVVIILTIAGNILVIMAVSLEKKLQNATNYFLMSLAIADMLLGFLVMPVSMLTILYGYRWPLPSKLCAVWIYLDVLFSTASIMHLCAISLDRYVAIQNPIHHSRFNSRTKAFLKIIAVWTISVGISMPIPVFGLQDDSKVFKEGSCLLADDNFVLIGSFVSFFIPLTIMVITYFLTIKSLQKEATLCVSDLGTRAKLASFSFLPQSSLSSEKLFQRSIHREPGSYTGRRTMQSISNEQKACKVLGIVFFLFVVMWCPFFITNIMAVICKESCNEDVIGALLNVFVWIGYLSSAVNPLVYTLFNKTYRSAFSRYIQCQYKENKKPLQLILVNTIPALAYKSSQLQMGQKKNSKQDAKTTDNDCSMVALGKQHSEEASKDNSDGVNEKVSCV
# Procedure, shortened: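 HTR2A-CHO cells, plated 18 h at 37 C/5% CO2, dye-loaded 1 h at 37 C; compounds in DMSO added by pin tool (agonist mode). Intracellular calcium flux read as kinetic fluorescence on FDSS over 2 min at 1 s intervals.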
# [19] = molecular target: Muscarinic acetylcholine receptor M1 (Homo sapiens) (UniProt P11229); assay: Cholinergic receptor muscarinic 1 (CHRM1) small molecule agonists, cell-based qHTS assay (AID 1963589); further: nearly all actives have a fitted effect of over 35% in size
# Sequence of Muscarinic acetylcholine receptor M1 (Homo sapiens) (P11229 whole entry, looked up): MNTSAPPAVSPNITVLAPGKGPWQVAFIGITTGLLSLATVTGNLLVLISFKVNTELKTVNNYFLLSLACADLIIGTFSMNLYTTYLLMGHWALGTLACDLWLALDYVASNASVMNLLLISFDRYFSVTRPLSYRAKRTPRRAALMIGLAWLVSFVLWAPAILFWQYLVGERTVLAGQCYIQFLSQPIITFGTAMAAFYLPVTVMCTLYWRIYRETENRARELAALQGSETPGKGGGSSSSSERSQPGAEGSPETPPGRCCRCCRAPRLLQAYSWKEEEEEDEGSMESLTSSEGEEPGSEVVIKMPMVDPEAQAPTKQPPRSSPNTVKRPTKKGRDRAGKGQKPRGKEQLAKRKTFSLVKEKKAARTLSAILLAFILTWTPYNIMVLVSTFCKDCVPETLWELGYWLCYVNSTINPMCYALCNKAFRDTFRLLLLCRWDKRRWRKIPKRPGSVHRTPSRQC
# Procedure, shortened: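 CHO cells stably expressing human CHRM1 were loaded with calcium dye for 1 h at 37 C, then compound was added in agonist mode. Intracellular calcium fluorescence was followed kinetically at 1 s intervals. Fifteen concentrations were tested in three independent runs.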
Compound,Potency [1],Potency [2],Potency [3],Potency [4],Potency [5],Potency [6],Potency [7],Potency [8],Potency [9],Potency [10],Potency [11],Potency [12],Potency [13],Potency [14],Potency [15],Potency [16],Potency [17],Potency [18],Potency [19]
NC(=O)NO,inactive,inactive,inactive,inactive,inactive,inactive,inactive,inactive,inactive,inactive,inactive,inactive,inactive,inactive,inactive,inactive,inactive,,
CC[C@H](C)C(=O)O[C@H]1C[C@@H](C)C=C2C=C[C@H](C)[C@H](CC[C@@H]3C[C@@H](O)CC(=O)O3)[C@H]21,69.6 µM (active) and inactive,inactive,inactive,inactive,inactive,inactive,inactive,inactive,inactive,inactive,inactive,inactive,inactive,inactive,,inactive,inactive,,
CC(C)(Oc1ccc(C2CC2(Cl)Cl)cc1)C(=O)O (stereo unspecified),inactive,inactive,inactive,inactive,inactive,inactive,inactive,inactive,inactive,inactive,inactive,inactive,inactive,inactive,inactive,inactive,inactive,,
C#C[C@]1(O)CC[C@H]2[C@@H]3CCc4cc(OC)ccc4[C@H]3CC[C@@]21C,inactive,54.5 µM (active) and 26.6 µM (active),inactive,inactive,inactive,inactive,inactive,inactive,inactive,inactive,inactive,inactive,inactive,inactive,,,inactive,,
COC(=O)/C=C\C(=O)OC,inactive,inactive,inactive,inactive,inactive,inactive,inactive,inactive,inactive,inactive,inactive,inactive,inactive,,inactive,inactive,inactive,inactive,inactive
C[C@H]1C[C@H]2[C@@H]3CCC4=CC(=O)C=C[C@]4(C)[C@@]3(F)[C@@H](O)C[C@]2(C)[C@@]1(O)C(=O)CO,inactive,inactive,inactive,inactive,inactive,inactive,inactive,inactive and 793 nM (active),inactive,inactive,inactive,inactive,inactive,inactive,inactive,inactive,inactive,,
CCCN(CCC)S(=O)(=O)c1ccc(C(=O)O)cc1,inactive,inactive,inactive,inactive,inactive,inactive,inactive,inactive,inactive,inactive,inactive,inactive,inactive,inactive,inactive,inactive,inactive,,
CCOc1ccc(NC(C)=O)cc1,inactive,inactive,inactive,inactive,inactive,inactive,inactive,inactive,inactive,inactive,inactive,inactive,inactive,inactive,inactive,inactive,inactive,,
Cc1[nH]c(=O)c(C#N)cc1-c1ccncc1,inactive,inactive,inactive,inactive,inactive,inactive,inactive,inactive,inactive,inactive,inactive,inactive,inactive,inactive,inactive,inactive,inactive,,
CC1Cc2ccccc2N1NC(=O)c1ccc(Cl)c(S(N)(=O)=O)c1 (stereo unspecified),inactive,inactive,inactive,inactive,inactive,inactive,inactive,inactive,inactive,inactive,inactive,inactive,inactive,inactive,inactive,inactive,inactive,,
C=C(C)C(=O)O,inactive,inactive,inactive,inactive,inactive,inactive,inactive,inactive,inactive,inactive,inactive,inactive,inactive,inactive,,inactive,inactive,,inactive
CC(C)=CCC/C(C)=C\CO,inactive,inactive,inactive,inactive,inactive,inactive,inactive,inactive,inactive,inactive,inactive,inactive,inactive,inactive,inactive,inactive,inactive,,
CC1=NN(c2ccccc2)C(=O)C1,inactive,inactive,inactive,inactive,inactive,inactive,inactive,inactive,inactive,inactive,inactive,inactive,inactive,inactive,inactive,inactive,inactive,,
CCOC(=O)C(C)(C)Oc1ccc(Cl)cc1,inactive,inactive,inactive,inactive,inactive,inactive,inactive,inactive,inactive,inactive,inactive,inactive,inactive,inactive,inactive,inactive,inactive,,
